A selection: hits, their analogues and other compounds. The true share with any hit is near 3%.
TRb SRC2 PPI: TRbeta-SRC2 interaction inhibition. P10828. TRbeta-SRC2 peptide binding, fluorescence polarization; receptor liganded with 1 µM T3. Potency, µM (series often up to 106 µM), hits mostly inhibitors. 0.065% of 280,000 active. AID 1469; note: nearly all actives have a fitted effect of over 50% in size
Target sequence (P10828 whole entry, looked up): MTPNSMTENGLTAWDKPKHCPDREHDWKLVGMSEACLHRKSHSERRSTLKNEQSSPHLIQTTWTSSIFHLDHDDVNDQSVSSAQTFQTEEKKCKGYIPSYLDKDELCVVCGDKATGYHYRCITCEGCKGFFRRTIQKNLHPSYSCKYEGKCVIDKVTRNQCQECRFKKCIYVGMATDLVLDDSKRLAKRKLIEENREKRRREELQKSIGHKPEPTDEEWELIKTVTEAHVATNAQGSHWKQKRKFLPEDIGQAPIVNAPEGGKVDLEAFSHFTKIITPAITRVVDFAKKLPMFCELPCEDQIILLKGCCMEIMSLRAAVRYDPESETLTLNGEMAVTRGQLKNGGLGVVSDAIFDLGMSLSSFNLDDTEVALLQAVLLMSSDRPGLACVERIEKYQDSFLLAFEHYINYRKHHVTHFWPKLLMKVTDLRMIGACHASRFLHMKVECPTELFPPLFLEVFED
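Quantitative HTS by FP: 0.6 uM TRb LBD, 20 nM labeled SRC2 20-mer, 1 uM T3, 5% DMSO; 5 hr ambient incubation; % activity per concentration and potencies from concentration series.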
Tau fluor cs: counter-screen for tau fibril formation inhibitors; tau K18 P301L Alexa594 fluorescence, heparin fibrillization; Potency, µM (doses to about 57.7 µM); 0.93% of 280,000 active; AID 1463; note: nearly all actives have a fitted effect of over 55% in size
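Human tau K18 P301L (15 uM unlabeled, 0.24 uM Alexa 594-labeled) in 100 mM sodium acetate pH 7 with 20 uM heparin, 6 hr at 37 C. ThT 30 uM added, 1 hr ambient; Alexa 594 FP and total fluorescence read at 555/632 nm.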
TR SRC2 fluor cs: counter-screen for TRb-SRC2 inhibitors: fluorescence interference; TRb/SRC2 Texas Red total fluorescence interference; Potency, µM (highest dose often 106 µM); 0.29% of 280,000 active; active = well fitted curve in either direction with a large enough effect; inconclusive = small, poorly fitted or top-dose-only effect
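Human TRβ ligand-binding domain (0.6 uM) and Texas Red SRC2 peptide (20 nM) in Tris buffer with 1 uM T3 and 5% DMSO were incubated with pinned compound for 5 hr at ambient temperature. Total fluorescence was computed as S + 2P (555/632 nm).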
Tau ThT inhib: inhibitors of human tau fibril formation, thioflavin T binding. P10636. recombinant tau K18 P301L (four-repeat tau fragment), heparin-induced fibrillization, ThT fluorescence. AID 1460. Potency, µM (doses to about 57.4 µM), hits mostly inhibitors. 2.1% of 270,000 active; note: nearly all actives have a fitted effect of over 55% in size
Target sequence (P10636 561-689 P618L limits assumed): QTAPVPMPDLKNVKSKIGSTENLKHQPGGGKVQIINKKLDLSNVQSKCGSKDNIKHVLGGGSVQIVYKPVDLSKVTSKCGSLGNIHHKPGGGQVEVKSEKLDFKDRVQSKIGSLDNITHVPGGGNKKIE
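Aggregation was driven by heparin (20 uM final) acting on recombinant tau […] bearing P301L in 100 mM sodium acetate pH 7; fibrils were detected with Thioflavin T.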
Tau fibril FP: blocks human tau fibril formation measured by polarization. P10636. K18 P301L tau heparin fibrillization, Alexa594 FP, 6 h. Potency, µM (top dose mostly 57.7 µM), most hits filed as inhibitors. 0.39% of 280,000 active. AID 1468; note: nearly all actives have a fitted effect of over 55% in size
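Recombinant K18 P301L […], labeled with Alexa 594 at 0.24 uM over 15 uM unlabeled; heparin inducer 20 uM final; 37 C, 6 hr; FP endpoint.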
Each line names hits and unclear results; the compound was inactive in the other large screens; [ ] = dose if it differs, or a comment. Unless noted, calls come from the whole dose curve; as a rule, active = well fitted curve in the direction sought with a large enough effect; inconclusive = small, poorly fitted or top-dose-only effect, or another doubt; inactive = no such curve, though single readings can be large; an effect the other way counts as inactive or inconclusive.

COc1ccc(/C=N/N(Cc2ccccc2)c2ccccc2)cc1O	Tau fluor cs 14µM[quencher], Tau ThT inhib inconclusive, Tau fibril FP inconclusive
COc1cc(C2CC(=O)N3CN(c4ccccc4C)CSC3=C2C#N)cc(OC)c1OC (stereo unspecified)	Tau ThT inhib 22µM, Tau fibril FP inconclusive
O=C1OCC/C1=C\c1ccc2c(c1)OCO2	none
O=C(CSc1nc(-c2ccccc2)c(-c2ccccc2)[nH]1)Nc1nccs1	Tau fluor cs 14µM[quencher], Tau ThT inhib inconclusive
COc1ccc(C(c2c(C)n(C)n(-c3ccccc3)c2=O)c2c(C)n(C)n(-c3ccccc3)c2=O)cc1O	none
Cc1[nH]c(C(=O)N/N=C/c2ccc(C(=O)O)cc2)c(C)c1C(=O)N/N=C/c1ccc(C(=O)O)cc1	none
Cc1ccc(Cl)cc1N1CCN(S(=O)(=O)c2cn(C)c(C)n2)CC1	none
Cc1ccc(NC(=O)CSc2nc3ccc(Br)cc3[nH]2)c(C)c1	Tau fluor cs inconclusive, Tau fibril FP 22µM
CCOc1ccc(NC(=O)Cn2c(=O)n(Cc3nc(-c4ccccc4)no3)c(=O)c3ccccc32)cc1	Tau ThT inhib inconclusive, Tau fibril FP inconclusive
COc1ccc(Cl)cc1Nc1ncnc2c1nc1n2CCCC1	none
COc1ccc(/C=N/Nc2nc3ccccc3[nH]2)cc1OC	Tau fluor cs inconclusive, Tau ThT inhib 13µM, Tau fibril FP inconclusive
COc1ccc(C)cc1NC(=O)Nc1cccc(-c2noc(C)n2)c1	Tau fluor cs inconclusive, Tau ThT inhib inconclusive
Cc1cc(/C=C2\SC(=Nc3ccc(F)cc3)NC2=O)c(C)n1-c1ccc(S(N)(=O)=O)cc1	Tau fluor cs inconclusive, Tau ThT inhib 14µM
CC(=O)Nc1ccc(NC(=O)C(c2ccccc2)N2Cc3ccccc3C2=O)cc1 (stereo unspecified)	TR SRC2 fluor cs 100µM[quencher]
CN=C(N)NCC1CCOC1 (stereo unspecified)	none (no result: Tau fluor cs, Tau ThT inhib, Tau fibril FP)
O=Cc1ccccc1Cl	none (no result: Tau fluor cs, Tau ThT inhib, Tau fibril FP)
CCOc1ccc(-c2cc(C(=O)NCCCOC)c3c(-c4ccc(CC)cc4)[nH]nc3n2)cc1	none
CCOc1cc(/C=C2\NC(=S)N(c3c(C)n(C)n(-c4ccccc4)c3=O)C2=O)ccc1O	none
COc1ccc(OC)c(N=c2ssnc2Cl)c1	Tau ThT inhib 11µM, Tau fibril FP inconclusive
COc1ccc2c(c1)O[C@@H]1c3ccc(OC)cc3OCC21 (stereo partly specified)	none
CCOC(=O)N1CCN(C(=O)c2oc3ccc(S(=O)(=O)N4CCCCC4)cc3c2C)CC1	none
COc1cc(S(=O)(=O)NCCc2c(C)[nH]c3ccccc23)c(C)cc1C	Tau fluor cs 13µM[quencher], Tau ThT inhib inconclusive, Tau fibril FP inconclusive
CSc1nsc(/C=C/Nc2ccc(O)cc2C)c1C#N	TRb SRC2 PPI 45µM, Tau fluor cs inconclusive, TR SRC2 fluor cs 50µM[fluorescent], Tau ThT inhib 16µM, Tau fibril FP 25µM
CCOc1ccc(-c2[nH]ncc2Oc2ccccc2OC)c(O)c1	Tau fluor cs 14µM[quencher], Tau ThT inhib inconclusive
COc1ccc(CNC(=O)CCn2cccn2)cc1	none
COc1cc2nc(SCC(=O)Nc3ccc(F)cc3)n3nc(CCn4c(C)nc5ccccc54)nc3c2cc1OC	Tau fluor cs inconclusive, Tau ThT inhib inconclusive, Tau fibril FP inconclusive
CCOC(=O)c1c(S(=O)(=O)NCC(=O)Nc2ccc(F)cc2C)c(C)n(C)c1C	none
CCN(CC)c1cc(C)c2cc(NC(=O)/C=C/c3ccccc3OC(C)C)ccc2n1	Tau fluor cs 7.9µM[quencher], Tau ThT inhib inconclusive, Tau fibril FP inconclusive
COc1ccccc1/C=C/C1=NC(=C\C=C/c2ccccc2)/C(=O)O1	Tau ThT inhib 11µM
CC1=C(C#N)C2(O)C(=O)c3ccccc3C2(O)N1 (stereo unspecified)	none
COC(=O)C1=C(C(=O)OC)[C@@H]2N(C)c3ccc(OC)cc3[C@@]23C[C@@H](C(=O)OC)N(S(=O)(=O)c2ccc(C#N)cc2)C3=N1	none
O=Cc1ccccc1C=O	TRb SRC2 PPI inconclusive, TR SRC2 fluor cs 39.8µM[quencher] (no result: Tau fluor cs, Tau ThT inhib, Tau fibril FP)
Cc1cc(C(=O)N/N=C/C=C/c2ccc([N+](=O)[O-])cc2)n[nH]1	Tau ThT inhib 1.78µM
CCC1Oc2ccc(C)cc2N(CC(=O)NCc2ccc(OC)cc2)C1=O (stereo unspecified)	TR SRC2 fluor cs inconclusive
COC(=O)c1ccc(C(NC(=O)OCc2ccccc2)/C(=C/[C@@H](C)C(=O)NCc2ccc(S(C)(=O)=O)cc2)c2cccnc2)cc1 (stereo partly specified)	none
CCOc1ccc(C(=O)Nc2ccc(OCc3cc(=O)n4cccc(C)c4n3)cc2)cc1	none
COc1cccc(C(=O)NCc2nc(-c3ccccc3)no2)c1OC	none
CCCn1c(SCC(O)c2cccc(OC)c2)nc2ccccc21 (stereo unspecified)	none
Cc1ccc2nc(N/N=C\c3ccc([N+](=O)[O-])o3)nc(-c3ccccc3)c2c1	Tau fluor cs 10µM[quencher], Tau ThT inhib 3.16µM
O=C(Nc1ccc(Cl)cc1)N[C@@H]1c2c(ccc3ccccc23)OC[C@@H]1CO	Tau fluor cs inconclusive, Tau fibril FP 31.6µM
CCOc1ccccc1CNC(=O)c1cc(-c2ccc(Cl)s2)nc2ccccc12	none
Cc1[nH]c(C(=O)N/N=C/c2ccc(N(C)C)cc2)c(C)c1C(=O)N/N=C/c1ccc(N(C)C)cc1	Tau fluor cs inconclusive, Tau ThT inhib 2.2µM
COc1ccc(OC)c(C2C(C#N)=C(N)Oc3c2c(C)nn3-c2cccc(Cl)c2)c1 (stereo unspecified)	Tau fluor cs inconclusive, Tau ThT inhib 13µM
CCOc1ccc(-c2[nH]ncc2-c2ccc(OC)c(OC)c2)c(O)c1	none
COc1ccccc1Nc1nc(-c2sc(NC(=O)c3ccco3)nc2C)cs1	Tau fluor cs inconclusive, Tau ThT inhib 3.55µM
COc1cc(N=c2ssnc2Cl)c(OC)cc1Cl	Tau ThT inhib 10µM, Tau fibril FP inconclusive
CCOC(=O)c1ccc(NC(=O)c2cccc3c(=O)c4c([nH]c23)CCCC4)cc1	none
Oc1ccc(N=Nc2n[nH]c(-c3ccc(Br)cc3)n2)cc1	Tau fluor cs inconclusive, Tau ThT inhib 2.2µM
Cc1cc(/C=C2\SC(=S)NC2=O)c(C)n1-c1ccccc1	Tau fluor cs inconclusive, Tau ThT inhib 7.1µM, Tau fibril FP inconclusive
Cc1ccc(CSC2=NC(C)(C)Nc3ccccc32)c(C)c1	Tau fluor cs 14.1µM[quencher], TR SRC2 fluor cs inconclusive, Tau ThT inhib inconclusive
Nc1c(C(=O)N/N=C/c2cccnc2)oc2nc(-c3ccco3)cc(-c3ccco3)c12	Tau fluor cs inconclusive, Tau ThT inhib 16µM, Tau fibril FP inconclusive
CCN(CC)CCNC(=O)c1ccc2c(c1NCCO)C(=O)c1ccccc1C2=O	Tau fluor cs inconclusive, Tau ThT inhib 15.8µM
COc1cccc(NC(=O)Cn2c(=O)n(-c3ccc(Cl)cc3)c(=O)c3sc4ccccc4c32)c1	Tau fibril FP inconclusive
COc1ccc(COC(=O)N/N=C2/C[C@@H](O)[C@@H](O)[C@@H]3[C@@H]4C(=O)N(c5cccc(Oc6ccccc6)c5)C(=O)[C@H]4CC[C@@H]23)cc1	Tau fluor cs inconclusive, Tau ThT inhib inconclusive, Tau fibril FP inconclusive
COc1cccc(NC(=O)CSc2nc3ccc(NC(=O)c4ccco4)cc3s2)c1	TRb SRC2 PPI inconclusive, Tau fluor cs 16µM[quencher], Tau fibril FP inconclusive
O=c1cc2oc3cc(O)c(O)cc3c(-c3ccccc3O)c-2cc1O	TRb SRC2 PPI 18µM, Tau fluor cs inconclusive, TR SRC2 fluor cs 40µM[fluorescent], Tau ThT inhib 2.5µM, Tau fibril FP 13µM
